# Laboratory results: PubChem BioAssay (NCI)
# About 83,000 compounds went through this panel and 20% of them were active in at least one assay; those are over-represented in the sample as a whole.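 Single-dose data. Exposure time 48 hours. Values below 10 considered active.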 Unmarked numbers belong to inactive results. Calls of active or inactive are those of the source.
# How the values were obtained:
# Assay in all cases: NCI-60 one-dose screen, 48 h (100 = growth as untreated, 0 = no growth, -100 = all killed)
# Settings in all cases: 10 µM unless noted
# SR leukemia = test system: SR leukemia
# RPMI-8226 leukemia = test system: RPMI-8226 leukemia
# OVCAR-8 ovarian = test system: OVCAR-8 ovarian
# OVCAR-5 ovarian = test system: OVCAR-5 ovarian
# OVCAR-4 ovarian = test system: OVCAR-4 ovarian
# SK-OV-3 ovarian = test system: SK-OV-3 ovarian
# IGROV1 ovarian = test system: IGROV1 ovarian
# OVCAR-3 ovarian = test system: OVCAR-3 ovarian
# HS 578T breast = test system: HS 578T breast
# NCI/ADR-RES ovarian = test system: NCI/ADR-RES ovarian
# T-47D breast = test system: T-47D breast
# BT-549 breast = test system: BT-549 breast
# MDA-MB-435 melanoma = test system: MDA-MB-435 melanoma
# SW-620 colon = test system: SW-620 colon
# MCF7 breast = test system: MCF7 breast
# HCT-116 colon = test system: HCT-116 colon
# HCC-2998 colon = test system: HCC-2998 colon
# KM12 colon = test system: KM12 colon
Structure (SMILES),growth (SR leukemia),growth (RPMI-8226 leukemia),growth (OVCAR-8 ovarian),growth (OVCAR-5 ovarian),growth (OVCAR-4 ovarian),growth (SK-OV-3 ovarian),growth (IGROV1 ovarian),growth (OVCAR-3 ovarian),growth (HS 578T breast),growth (NCI/ADR-RES ovarian),growth (T-47D breast),growth (BT-549 breast),growth (MDA-MB-435 melanoma),growth (SW-620 colon),growth (MCF7 breast),growth (HCT-116 colon),growth (HCC-2998 colon),growth (KM12 colon)
CC(C)n1cc(C2=C(c3cccc4ccccc34)C(=O)NC2=O)c2cc(Br)ccc21,25.8%,92.1%,72.7%,89.8%,64.9%,64%,69.9%,20.7%,45.8%,21.1%,90%,92.6%,61.6%,46.7%,76.1%,35.4%,52.1%,36.5%
Cn1ccnc1C(=O)/C=C/c1ccc(C(=O)Nc2ccccc2F)cc1,6.83% (active),9.83% (active),15.6%,18%,37.7%,51.9%,13.5%,-4.52% (active),17.1%,21.7%,38.3%,-13.2% (active),1.95% (active),13.5%,13.4%,8.83% (active),88%,13.8%
CCN(CC)CCOc1ccc(/C(=C(\C)Cc2ccc(OC)cc2)c2ccc(O)cc2)cc1,-52.4% (active),-33.2% (active),29%,69.3%,46.7%,64.5%,47.3%,46.7%,33.5%,53.1%,20.3%,56.7%,-67.8% (active),-25.2% (active),-14.8% (active),-34.8% (active),0.439% (active),32.4%
O=C(NC1CCCCCC1)c1ccc2c(=O)n3c(nc2c1)CCCCC3,116%,87%,101%,111%,76.2%,108%,94.2%,110%,83%,91.3%,100%,100%,112%,101%,100%,104%,121%,115%
[2H]C([2H])([2H])Oc1c(F)cccc1/C=C/C(=O)/C=C(O)/C=C/c1cccc(F)c1OC([2H])([2H])[2H],94.8%,99.2%,87%,104%,89.1%,117%,101%,108%,112%,92.4%,83.8%,97.6%,94.9%,109%,74.5%,84.1%,112%,102%
Cn1cc(-c2csc(-c3cn(CCO)c4ccc(F)cc34)n2)c2cccnc21,20.7%,62.6%,75.9%,65.6%,36%,73%,51.9%,49.7%,79.8%,45.5%,9.75% (active),52.8%,1.7% (active),29.8%,34.9%,35.8%,64.1%,30.6%
CC(=O)OCC(=O)O[C@@H]1C[C@]2(C(C)C)O[C@@]1(C)[C@@H]1CC[C@@H](C)[C@H]1[C@@H]2OC(=O)/C=C/c1ccccc1,78.4%,73.7%,25%,99.8%,87.9%,87.7%,106%,90.9%,-18% (active),21.7%,48.6%,2.51% (active),95%,104%,77.8%,81.5%,101%,90.2%
O=C(Nc1ccc2c(c1)-c1ccccc1C2)C1CC(=O)N(c2ccc3c(c2)OCO3)C1 (stereo unspecified),77.2% [50 µM],81.8% [50 µM],28.5% [50 µM],83.5% [50 µM],2.45% [50 µM] (active),76.1% [50 µM],80.5% [50 µM],31.3% [50 µM],31.7% [50 µM],58.9% [50 µM],52.8% [50 µM],80.3% [50 µM],70.7% [50 µM],75.2% [50 µM],65.6% [50 µM],36.8% [50 µM],81% [50 µM],51.2% [50 µM]
O=C1CC2C=CCN2C=C1NC(=O)c1ccccc1 (stereo unspecified),88.7%,112%,114%,97.4%,109%,113%,106%,105%,115%,103%,99.8%,103%,105%,109%,101%,93.6%,101%,101%
C=CN(C(=O)N1CCN(c2cc3c(cc2F)c(=O)c(C(=O)O)cn3C2CC2)CC1)c1nc(-c2ccc(C)cc2)cs1,13.7%,7.02% (active),14.1%,38.5%,23.3%,-5.97% (active),22.4%,5.61% (active),13.8%,44.9%,36.3%,11.9%,22.1%,20.8%,7.94% (active),10.9%,39%,21.9%
Cc1ccc(Nc2nc(N)nc(N)c2N=O)cc1Cl,72.5%,78.3%,95.8%,93.9%,76.9%,96.6%,37.7%,68.3%,75.2%,79.3%,5.56% (active),98.7%,89.1%,95%,36.4%,78.2%,86%,80.6%
CCC(C)C(N)C(=O)NC(CC(C)C)C(=O)N1CCCC1C(=O)NC(Cc1c[nH]c2ccccc12)C(=O)NC(CCCCN)C(=O)NC(Cc1c[nH]c2ccccc12)C(=O)N1CCCC1C(=O)NC(Cc1c[nH]c2ccccc12)C(=O)NC(Cc1c[nH]c2ccccc12)C(=O)N1CCCC1C(=O)NC(Cc1c[nH]c2ccccc12)C(=O)NC(CCCNC(=N)N)C(=O)NC(CCCNC(=N)N)C(N)=O (stereo unspecified),10.9%,75%,75.5%,98.8%,119%,109%,58.4%,101%,105%,92.1%,108%,109%,95.9%,108%,121%,95.3%,101%,63.7%
CCN1CCN(c2cc(C(=O)Nc3cccc(Nc4ccc5c(OC)cccc5n4)c3)cc(C(F)(F)F)c2)CC1,-3.44% (active),7.08% (active),21.1%,54.8%,26.9%,54%,12.8%,33%,34%,9.7% (active),11%,69.6%,1.29% (active),3.22% (active),-45.3% (active),24.3%,-53.3% (active),-10.3% (active)
O=C(CN1C(=O)NC2NC(=O)NC21)N/N=C/c1cccc([N+](=O)[O-])c1 (stereo unspecified),110%,110%,111%,105%,105%,108%,103%,108%,107%,101%,107%,102%,98.1%,105%,91.8%,116%,118%,104%
CCOC(=O)C1=CCC(n2cc(F)c(=O)[nH]c2=O)O1 (stereo unspecified),99.8%,105%,97%,119%,130%,121%,126%,92.5%,116%,106%,98.5%,107%,110%,89.9%,93.1%,96.7%,103%,88.3%
CN1CCN(Cn2nc(-c3cc(Cl)cc(Cl)c3Cl)oc2=S)CC1,70.4%,160%,96%,93.6%,92.8%,100%,97.8%,99.2%,91.2%,99%,98.9%,94.9%,88.9%,100%,97.5%,97.5%,105%,94.2%
COC12C=C/C(=C(/C(=O)OCc3ccccn3)C(=O)CCCCCCCCC3(OC)C=C/C(=C(/C(=O)OCc4ccccn4)C(=O)CCCCCCCC1)O3)O2,-9.81% (active),-14.8% (active),16.8%,34.9%,28.8%,46.3%,-39.1% (active),-36.3% (active),49.7%,7.96% (active),18.5%,-26.9% (active),-23.6% (active),8.34% (active),-0.915% (active),-59.7% (active),-82.6% (active),-76.2% (active)
